These results are taken from PubChem BioAssay.

Activity calls are given as the source filed them.

Experiment [1] concerns Human papillomavirus type 1a protein E7 (residues 44-93). Nature of the experiment: small molecules binding HPV E7 44-93 – biochemical, small-molecule microarray, residues 44-93, 635 nm fluorescence, primary screen (AID 1108).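 Note: E7 fragment applied at 1 µg/mL in TBST for 1 h at 4 C; score combines spot fluorescence with its signal to noise ratio.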 Particulars: fluorescence 635 nm, higher = more signal.
Experiment [2] is described as follows: hepatitis C replication reporter changes, two-sided – Huh7 cells, luciferase reporter, HCV replication inhibitor project, primary screen (AID 1109).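 Note: huh7 hepatoma cells harbouring a luciferase neomycin HCV replicon reporter; luciferase luminescence as measure of HCV replicon replication; test concentration not given here.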 The conditions noted are these: Huh7 HCV replicon luciferase reporter, 48 h; higher = more signal.
The target in experiment [3] is Left-right determination factor 2 (Homo sapiens) (UniProt O00292). Description: small molecules binding LEFTY2 protein – biochemical, small-molecule microarray, 635 nm fluorescence scan, primary screen (AID 1110). The conditions noted are these: higher = more signal.
In experiment [4] the target is Calmodulin-1 (Homo sapiens) (UniProt P0DP23). Description: small molecules binding calmodulin-1 with EGTA – biochemical, small-molecule microarray, Cy5-labelled CALM1, profiling panel (AID 1111).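 Note: labelled calmodulin applied in Tris saline Tween buffer holding calcium plus EGTA and DTT.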 Particulars: Cy5-CALM1 binding fluorescence, higher = more signal.
Experiment [5] shares this target. Nature of the experiment: small molecules binding Ca-loaded calmodulin-1 – biochemical, small-molecule microarray, Cy5-labelled CALM1, plus calcium, artefact control for SMM control-protein annotation, profiling panel (AID 1112).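 Note: score merges spot fluorescence with signal to noise from triplicate slides.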 The conditions noted are these: Cy5-CALM1 binding fluorescence, higher = more signal.
Experiment [6] in a line: probe aWnt5a binding to arrayed compounds – biochemical, biotinylated probe, 635/667 nm fluorescence, primary screen (AID 1113).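 Note: score merges 667 nm fluorescence intensity with signal-to-noise per printed feature.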 Particulars: small-molecule microarray, higher = more signal.
The nature of experiment [7]: probe aShh binding to arrayed compounds – biochemical, biotinylated probe, 635/667 nm fluorescence, primary screen (AID 1114).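 Note: probe is biotin-labelled aShh protein from a stem cell growth factor screen; measures binding of labelled protein to compounds printed on the slide; score merges feature fluorescence at 667 nm with signal-to-noise.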 The conditions noted are these: small-molecule microarray, higher = more signal.
Experiment [8] is described as follows: probe aNog binding to arrayed compounds – biochemical, biotinylated probe, 635/667 nm fluorescence, primary screen (AID 1115).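 Note: probe is biotinylated aNog protein used at 0.15 µg/mL for 1 h at 4 C; z-score combines 667 nm fluorescence of each spot with its signal to noise.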 Particulars: small-molecule microarray, higher = more signal.
Experiment [9] deals with Torsin-1A-interacting protein 1 (Homo sapiens) (UniProt Q5JTV8). Description: compound microarray binding of lysate hLAP1 – cell lysate, small-molecule microarray, COS7 lysate, 635/667 nm fluorescence, primary screen (AID 1116). The conditions noted are these: 635 nm fluorescence, higher = more signal.
Experiment [10] addresses Alpha-bungarotoxin (Bungarus multicinctus) (UniProt P60615). Nature of the experiment: compounds binding labelled alpha-BTX control protein – biochemical, small-molecule microarray, Alexa647 label, 635/667 nm fluorescence, artefact control for SMM control protein annotation, profiling panel (AID 1117). The conditions noted are these: alpha-BTX-A647 binding fluorescence, higher = more signal.

The target of a further experiment is Albumin (Bos taurus) (UniProt P02769). Nature of the experiment: compounds binding labelled BSA control protein – biochemical, small-molecule microarray, Alexa647 label, 635/667 nm fluorescence, artefact control for SMM control protein annotation, profiling panel (AID 1118).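 Note: score merges 667 nm emission intensity and signal-to-noise per printed compound spot.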 The conditions noted are these: BSA-A647 binding, fluorescence 635 nm, higher = more signal.

Experiment [11] can be described thus: probe aXIP binding to arrayed compounds – biochemical, NeuroSMM set, 635/667 nm fluorescence, primary screen (AID 1119).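 Note: probe is the protein aXip251-270 applied at 1 µg/mL to compound-printed slides; binding of probe to printed compounds measured as 667 nm fluorescence plus signal to noise.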 The conditions noted are these: small-molecule microarray, higher = more signal, called active from +8 up or from −8 down.
Experiment [12] in a line: probe aNOTCH3 binding on compound microarray – biochemical, small-molecule microarray, 635/667 nm fluorescence, primary screen (AID 1120).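 Note: probe is a biotin-tagged antibody raised against NOTCH3 rather than NOTCH3 protein; score merges spot fluorescence near 667 nm with spot signal to noise.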 Particulars: higher = more signal.
Experiment [13] in a line: probe aNOTCH2 binding on compound microarray – biochemical, small-molecule microarray, 635/667 nm fluorescence, primary screen (AID 1121).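 Note: score merges feature fluorescence read at 667 nm with its signal to noise.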 Particulars: higher = more signal.
Experiment [14] addresses Carbonic anhydrase 2 (Homo sapiens) (UniProt P00918). Description: compounds binding carbonic anhydrase 2 – biochemical, small-molecule microarray, Alexa647-labelled CAII, profiling panel (AID 1122). The conditions noted are these: CAII-A647 binding fluorescence, higher = more signal.
Experiment [15] can be described thus: COS7 lysate on small-molecule microarray, probe aHis, 635 nm (AID 1123).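 Note: z-score combines 667nm fluorescence intensity with signal-to-noise per printed compound spot.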 The conditions noted are these: COS7 cell lysate, fluorescence, higher = more signal.
Experiment [16] is described as follows: probe aLAP1 signal on lysate-treated microarray – cell lysate, small-molecule microarray, COS7 lysate, primary screen (AID 1124).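 Note: lysate comes from COS7 cells expressing LAP1 and is applied at 0.3 µg/mL; score merges spot fluorescence near 667 nm with signal-to-noise over triplicate slides.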 The conditions noted are these: probe aLAP1, fluorescence, higher = more signal.
The next experiment relates to Sam68 (KHDRBS1). Description: compounds binding KHDRBS1 protein – biochemical, small-molecule microarray, 635 nm fluorescence, primary screen (AID 1125).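 Note: score merges 667 nm channel intensity with signal to noise over triplicate slides.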 The conditions noted are these: higher = more signal.
For experiment [17], the system named is Chordin-like protein 2 (CHRDL2). Description: compounds binding chordin-like 2 – biochemical, small-molecule microarray, 635 nm fluorescence, primary screen (AID 1126).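 Note: printed compound slides probed with Chrdl2 protein at 4 µg/mL for 1 h at 4 C; score merges 667 nm emission intensity with signal to noise over three replicate slides.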 The conditions noted are these: fluorescence 635 nm, higher = more signal.
In experiment [18] the target is Concanavalin-A (Canavalia ensiformis) (UniProt P02866). Nature of the experiment: compounds binding concanavalin A lectin – biochemical, small-molecule microarray, Alexa647 label, 635 nm, artefact control for SMM control protein annotation, primary screen (AID 1127).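 Note: z combines 667 nm emission intensity with signal-to-noise across three replicate slides.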 Particulars: ConA-A647 binding fluorescence, higher = more signal.
Sequence of Concanavalin-A (Canavalia ensiformis) (P02866 whole entry, looked up): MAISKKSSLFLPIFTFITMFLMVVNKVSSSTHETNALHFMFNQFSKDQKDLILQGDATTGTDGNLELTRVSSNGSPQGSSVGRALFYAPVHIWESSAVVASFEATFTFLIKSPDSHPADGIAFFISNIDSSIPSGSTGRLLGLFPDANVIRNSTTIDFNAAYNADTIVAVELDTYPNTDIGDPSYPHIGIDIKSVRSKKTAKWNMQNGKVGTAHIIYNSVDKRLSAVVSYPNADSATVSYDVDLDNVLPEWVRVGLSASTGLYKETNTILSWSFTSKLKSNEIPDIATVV

Sequence of Left-right determination factor 2 (Homo sapiens) (O00292 whole entry, looked up): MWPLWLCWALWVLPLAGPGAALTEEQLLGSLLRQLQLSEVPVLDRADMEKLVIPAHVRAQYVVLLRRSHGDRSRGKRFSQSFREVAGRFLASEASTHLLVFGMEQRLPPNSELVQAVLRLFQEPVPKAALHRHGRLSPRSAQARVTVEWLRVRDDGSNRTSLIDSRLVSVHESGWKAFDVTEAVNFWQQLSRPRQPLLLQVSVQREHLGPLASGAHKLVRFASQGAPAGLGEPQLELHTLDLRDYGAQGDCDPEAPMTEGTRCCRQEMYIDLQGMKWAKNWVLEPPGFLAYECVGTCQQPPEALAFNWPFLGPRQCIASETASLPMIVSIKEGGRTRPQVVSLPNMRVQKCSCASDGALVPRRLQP
Sequence of Albumin (Bos taurus) (P02769 whole entry, looked up): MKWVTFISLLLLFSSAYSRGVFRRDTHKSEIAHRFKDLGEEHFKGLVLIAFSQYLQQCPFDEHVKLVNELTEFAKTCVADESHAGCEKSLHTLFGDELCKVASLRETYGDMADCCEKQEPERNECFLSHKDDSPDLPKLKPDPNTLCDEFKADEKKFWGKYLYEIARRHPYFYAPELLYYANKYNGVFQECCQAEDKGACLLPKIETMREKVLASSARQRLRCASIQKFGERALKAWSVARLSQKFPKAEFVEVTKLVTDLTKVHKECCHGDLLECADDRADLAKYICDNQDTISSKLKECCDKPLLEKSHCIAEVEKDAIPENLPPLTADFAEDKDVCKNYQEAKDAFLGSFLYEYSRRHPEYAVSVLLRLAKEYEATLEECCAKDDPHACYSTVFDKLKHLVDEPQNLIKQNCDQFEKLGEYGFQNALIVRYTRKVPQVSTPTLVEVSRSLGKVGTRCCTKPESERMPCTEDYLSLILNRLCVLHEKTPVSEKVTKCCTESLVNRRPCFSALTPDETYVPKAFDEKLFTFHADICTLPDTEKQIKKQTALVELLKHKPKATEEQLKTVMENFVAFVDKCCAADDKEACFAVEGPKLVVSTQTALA
Sequence of Alpha-bungarotoxin (Bungarus multicinctus) (P60615 whole entry, looked up): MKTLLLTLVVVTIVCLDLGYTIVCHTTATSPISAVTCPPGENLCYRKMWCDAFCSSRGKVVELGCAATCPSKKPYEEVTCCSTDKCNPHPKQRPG
Sequence of Torsin-1A-interacting protein 1 (Homo sapiens) (Q5JTV8 whole entry, looked up): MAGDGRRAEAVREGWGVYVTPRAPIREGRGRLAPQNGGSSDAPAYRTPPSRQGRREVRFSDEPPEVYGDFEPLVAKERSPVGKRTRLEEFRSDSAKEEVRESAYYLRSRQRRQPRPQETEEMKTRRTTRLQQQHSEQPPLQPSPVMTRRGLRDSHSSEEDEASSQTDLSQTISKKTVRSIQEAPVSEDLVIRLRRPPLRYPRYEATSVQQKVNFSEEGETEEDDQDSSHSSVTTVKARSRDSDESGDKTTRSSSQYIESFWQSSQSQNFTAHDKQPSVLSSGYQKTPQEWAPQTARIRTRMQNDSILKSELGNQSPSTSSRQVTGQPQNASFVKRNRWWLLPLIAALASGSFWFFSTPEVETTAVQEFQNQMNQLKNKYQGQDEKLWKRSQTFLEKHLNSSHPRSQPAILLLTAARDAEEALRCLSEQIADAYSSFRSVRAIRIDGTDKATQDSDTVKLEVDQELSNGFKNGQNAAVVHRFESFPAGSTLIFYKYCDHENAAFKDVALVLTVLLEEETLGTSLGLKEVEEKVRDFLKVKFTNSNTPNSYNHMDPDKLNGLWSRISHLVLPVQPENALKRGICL

For the compound `CCCCc1cn(C[C@H](Cc2ccccc2)NC(=O)N[C@H](CO)CCc2oc(C(C)=O)c(C(=O)OC)c2C(=O)OC)nn1`, the composite z-score in [1] was 1.39; in [3] it was 1.26; in [4], 0.451; in experiment [5], -0.693; in [6], -0.0045; in experiment [7], 0.184. For the same compound, the composite z-score in experiment [8] is -0.0965; in experiment [9], 0.644; in experiment [10], 0.463; with Albumin (Bos taurus), 0.25; in experiment [12], 0.328; in [13] it was -0.12. Besides, the composite z-score in experiment [14] turned out to be 0.151; in experiment [15], 0.607; in experiment [16], 0.0969; with Sam68 (KHDRBS1), 1.25; in experiment [17], 0.756; in experiment [18], 0.859. In addition, the z-score in experiment [2] is -0.639. In experiment [11], the composite Z-score was 0.119 (inactive).

Turning to `CN1C(=O)C2C=CC(C(O)C3CCCCC3)N(Nc3ccc([N+](=O)[O-])cc3[N+](=O)[O-])C2C1=O` (stereo not given), the composite z-score in experiment [1] is 1.28; in experiment [3] it was 0.0511; in experiment [4], 1.42; in experiment [5] it was 0.377; in [6], -0.0472; in experiment [7], 0.13. In addition, the composite z-score in experiment [8] is 1.59; in [9] it was 1.28; in experiment [10], 1.34; with Albumin (Bos taurus), 0.892; in experiment [12] it was 0.23; in experiment [13], 0.0302. The composite z-score is 0.732 in experiment [14]; 2.62 in [15]; 0.605 in experiment [16]; 1.31 in the experiment on Sam68 (KHDRBS1); -0.384 in experiment [17]; 0.955 in experiment [18]. In addition, the z-score in [2] was -0.613. Also, in experiment [11], the composite Z-score was -0.131 (inactive).

`CC(C)N1C(=O)c2ccccc2[C@](C)(C(=O)NCc2ccccc2)[C@@H]1c1ccc(CO)cc1`: the composite z-score in [1] is -0.375; in [3], -1; in experiment [4] it was -0.742; in [5], -0.514; in experiment [6], -0.0735; in [7], -0.19. For the same compound, the composite z-score in experiment [8] was -0.141; in [9], 1.13; in experiment [10], -0.491; with Albumin (Bos taurus), 0.182; in [12], -0.245; in [13], -0.0323. Also, the composite z-score was 0.703 in experiment [14]; -0.129 in experiment [15]; 0.967 in experiment [16]; -0.484 with Sam68 (KHDRBS1); -0.798 in [17]; -0.866 in experiment [18]. In experiment [2], this compound showed a z-score of 0.0554. Besides, in experiment [11], the composite Z-score is 1.32 (inactive).

Take `COCC(=C=CC[C@@H](O)c1ccccc1OCCO)C[C@@H](O)c1cc(Cl)cc(Cl)c1O`: the composite z-score is 1.44 in experiment [1]; 0.635 in experiment [3]; 0.362 in experiment [4]; -0.534 in experiment [5]; -0.126 in [6]; -0.14 in experiment [7]. Besides, the composite z-score in [8] is -0.0863; in [9], 0.704; in experiment [10], 0.792; in the experiment with Albumin (Bos taurus), 0.641; in experiment [12], 0.129; in [13] it was -0.14. Besides, the composite z-score in [14] was 0.38; in experiment [15], 1.24; in experiment [16] it was 0.822; in the experiment on Sam68 (KHDRBS1), 1.3; in experiment [17], 0.476; in experiment [18], 1.08. The compound also registered a z-score in experiment [2] of -2.21. The composite Z-score in experiment [11] was 0.103 (inactive).

Regarding `O=C1O[C@H](c2ccccc2)[C@H](c2ccccc2)N2[C@H]1[C@@H](C(=O)Nc1nc3ccccc3s1)[C@]1(C(=O)Nc3ccc(C#CCCO)cc31)[C@H]2c1ccc(OCCO)cc1`, the composite z-score in experiment [1] stood at 1.39; in experiment [3], 0.436; in [4] it was 1.26; in [5] it was 0.0502; in experiment [6], 0.0927; in [7] it was 0.184. In addition, the composite z-score in experiment [8] was 1.15; in [9], 1.07; in experiment [10], 0.753; in the experiment with Albumin (Bos taurus) it was 0.797; in [12], 0.134; in experiment [13], 0.0785. The composite z-score in experiment [14] is 0.419; in experiment [15], 1.42; in experiment [16], 0.516; with Sam68 (KHDRBS1), 1.32; in experiment [17], 0.586; in experiment [18], 1.09. Besides, the z-score in experiment [2] is -1.65. The composite Z-score in experiment [11] was 0.0956 (inactive).

On to `COc1ccc(C(O)C2C=CC3C(=O)NC(=O)C3N2Nc2ccccn2)cc1` (stereo not given), for which the composite z-score was -1.08 in experiment [1]; 0.494 in [3]; -1.3 in experiment [4]; -0.498 in experiment [5]; 0.0158 in experiment [6]; -0.106 in experiment [7]. Further, the composite z-score is 0.0861 in experiment [8]; 0.658 in [9]; -0.0568 in experiment [10]; -0.131 with Albumin (Bos taurus); 0.0256 in [12]; 0.0308 in experiment [13]. In addition, the composite z-score in experiment [14] is 0.482; in [15] it was 1.39; in experiment [16], 0.348; with Sam68 (KHDRBS1) it was -0.183; in experiment [17] it was 1; in [18], -0.0999. In experiment [2], this compound had a z-score of 0.824. For the same compound, in [11], the composite Z-score was 0.841 (inactive).
